Rows were chosen to be rich in hits. Some 7.3% of all compounds tested hit in one or more screens of this group.
SNCA expr inh: SNCA gene expression inhibition. HEK-293 SNCA-luciferase knock-in, luminescence, 24 h. Potency, µM (highest dose often 57.2 µM), without a hit: at the highest dose activity change, negative = inhibition, usual class: inhibitors. 140,000 tested, 0.17% active;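 also: potency is read from the fitted curve at half-maximal effect; plate controls were DMSO cells for no effect and cell-free wells for full effect; nearly all actives have a fitted effect of over 45% in size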
IP6K1 inh: blocks human inositol hexakisphosphate kinase 1; Q92551; IP6K1 kinase, ADP-Glo luminescence, 2 h; hits give low values; activity change, % (series mostly up to about 58 µM); 140,000 tested, 0.81% active; in the data active = activity change below about -25%
Target sequence (Q92551 whole entry, looked up): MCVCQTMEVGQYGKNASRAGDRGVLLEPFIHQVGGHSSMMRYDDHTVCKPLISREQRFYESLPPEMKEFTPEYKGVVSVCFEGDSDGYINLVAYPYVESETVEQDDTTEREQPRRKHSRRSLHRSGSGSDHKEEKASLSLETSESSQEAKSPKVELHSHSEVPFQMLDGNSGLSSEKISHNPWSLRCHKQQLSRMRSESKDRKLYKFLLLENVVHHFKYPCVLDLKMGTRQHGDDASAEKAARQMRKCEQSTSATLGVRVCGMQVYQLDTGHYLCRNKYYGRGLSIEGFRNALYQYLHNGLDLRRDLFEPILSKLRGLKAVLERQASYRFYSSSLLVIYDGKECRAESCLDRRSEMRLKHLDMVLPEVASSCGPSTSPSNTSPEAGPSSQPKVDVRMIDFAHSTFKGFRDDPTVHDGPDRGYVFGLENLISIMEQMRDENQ
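ADP-Glo luminescence measures ADP made by human IP6K1 during a 2 h RT reaction with ATP/IP6 (mix at 1.3 mM/130 uM); top library doses 57.5 and 19.1 uM final.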
Luciferase inh: Photinus pyralis luciferase inhibition | 76,000 tested, 2.5% active | AID 1347043 | Potency, µM (highest dose often 115 µM), hits mostly inhibitors | purified P. pyralis luciferase, luminescence, biochemical | P08659; also: potency is read from the fitted curve at half-maximal effect; nearly all actives have a fitted effect of over 65% in size
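Luminescence read by CCD imager after adding enzyme (10nM final) to wells holding compound, titrated in qHTS. Substrates 10uM each D-luciferin and ATP; buffer 50mM Tris acetate pH 7.5, 10mM Mg acetate, Tween-20, BSA.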
3T3 cytotox: NIH 3T3 cell cytotoxicity. NIH 3T3 viability, CellTiter-Glo ATP luminescence, 48-72 h. Potency, µM (series often up to 96.7 µM), without a hit: at the top dose activity change, negative = cytotoxicity, most hits filed as inhibitors. 94,000 tested, 4.3% active; also: potency is read from the fitted curve at half-maximal effect; nearly all actives have a fitted effect of over 55% in size
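Viability of NIH 3T3 cells after 48 or 72 hr compound treatment at 37 °C was assessed by CellTiter-Glo, with luminescence imaged following a 10 min room-temperature step.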
SNCA viab count: reduces viability of HEK-293 SNCA reporter cells | Potency, µM (titrated, usually from 57.1 µM), for the others: at the highest dose activity change, negative = cytotoxicity, usual class: cytotoxic | AID 1671193 | HEK-293-SNCA-luc viability, GF-AFC fluorescence, 24 h | 150,000 tested, 0.12% active;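 also: potency is read from the fitted curve at half-maximal effect; 0% = DMSO-treated cells and -100% = medium-only wells without cells; nearly all actives have a fitted effect of over 30% in size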
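HEK-293-SNCA-luc cells (1500/well) plated 24 h, then exposed 24 h to a dilution series; GF-AFC added 30 min at 37C, fluorescence 405/540 nm; normalised to medium-only and DMSO wells, Hill fit.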
HEK293 tox: HEK 293 cell cytotoxicity; AID 1345083; Potency, µM (series often up to 115 µM), without a hit: at the top dose activity change, negative = cytotoxicity, hits mostly inhibitors; 94,000 tested, 6.6% active; HEK 293 viability, ATP luminescence (CellTiter-Glo), 48-72 h; also: potency is read from the fitted curve at half-maximal effect; nearly all actives have a fitted effect of over 60% in size
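Cells seeded first (HEK 293, 250 cells/well), then compound added by pintool. Incubation ran 48 or 72 hr at 37 degree Celsius. CellTiter-Glo was added and luminescence imaged after 10 min at room temperature.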
* = called active by the depositor; i = inactive; ? = inconclusive; . = no result given; [ ] = dose if it differs, or a comment. Unless noted, calls follow the shape of the dose curve; as a rule, active = well fitted curve in the direction sought with a large enough effect; inconclusive = small, poorly fitted or top-dose-only effect, or another doubt; inactive = no such curve, though single readings can be large; an effect the other way counts as inactive or inconclusive. Unless noted, % is scaled to controls: 0 for no effect and ±100 for the full control effect.

SMILES | SNCA expr inh | IP6K1 inh | Luciferase inh | 3T3 cytotox | SNCA viab count | HEK293 tox
CCC(CC)c1cc([C@H]2CN3CC[C@H]2C[C@@H]3CNC2CCN(C)CC2)nc(-c2ccncc2)n1 | ? | -1 | i | 18µM* | ? | 14µM*
CN(C)c1ccc(C(=O)NC[C@H]2C[C@@H]3CCN2C[C@@H]3c2cc(C3CCCCC3)nn2C)cc1 | -6% | -7 | i | ? | -10% | ?
OCC1CN(C2CCC2)CC12CCNCC2 (centres undefined) | 22% | 46 | i | -17% | 6%[12.5 µM] | 2%
Cn1cc(CN2CCOC[C@H](O)C2)c2ccccc21 | ? | 10 | i | 89µM* | -19%[87.6 µM] | 63µM*
CCNC(=O)NC[C@H]1C[C@@H]2CCN1C[C@@H]2c1cc(C2CCCCC2)nn1C | 2%[87.6 µM] | -8 | i | ? | 0%[87.6 µM] | ?
Cn1nc(-c2ccc3ccccc3c2)cc1[C@H]1CN2CC[C@H]1C[C@@H]2CNC(=O)Nc1cccc(C#N)c1 | -13% | 6 | i | 45µM* | -18% | ?
CCC(CC)c1cc([C@H]2CN3CC[C@H]2C[C@@H]3CNC(=O)Nc2ccc(OC)cc2)nc(-c2ccncc2)n1 | -17% | 10 | i | ? | -19% | 32µM*
Cc1cccc(OCC(=O)N2[C@H]3CC[C@@H]2c2cnc(C)nc2C3)c1 | 15% | 14 | i | 2% | 9% | i
CCn1nccc1C(=O)N1[C@H]2CC[C@@H]1c1cnc(-c3ccc(F)cc3)nc1C2 | -28% | 5 | i | ? | -11% | ?
Cn1nc(C2CCCC2)cc1[C@H]1CN2CC[C@H]1C[C@@H]2CNC(=O)Nc1ccccc1 | 14%[87.6 µM] | -3 | i | ? | -6%[87.6 µM] | 100µM*
O=C1N(C2CCCCC2)C[C@H]2CN(Cc3ccncc3)CCN12 | 15%[87.6 µM] | 19 | i | -18%[174 µM] | 3%[87.6 µM] | -29%[172 µM]
COc1cc2c(cc1OCc1ccccc1)NC(=O)C21CCN(Cc2ccncc2)CC1 | 52%[87.6 µM] | -12 | i | ? | -5%[87.6 µM] | ?
COc1cc2c(cc1OCc1ccccc1)NC(=O)C21CCN(Cc2ccccc2)CC1 | ? | -11 | i | 32µM* | ? | 32µM*
CC(C)NC(=O)NC[C@H]1C[C@@H]2CCN1C[C@@H]2c1cc(-c2ccc3ccccc3c2)nn1C | -14%[87.6 µM] | -1 | i | 28µM* | -15%[87.6 µM] | 22µM*
Cc1ccc(CN2C[C@@H]3C(C(N)=O)=NO[C@@H]3C2)nc1 | -27%[87.6 µM] | 0 | i | 112µM* | 3%[87.6 µM] | -9%[230 µM]
CCOC(=O)[C@H]1CN(C(=O)OCC(C)(C)C)[C@]2(C)C(=O)N(C)c3ccccc3[C@H]12 | -14%[25.6 µM] | 1 | . | ? | -15%[23.9 µM] | -26%[57.5 µM]
Cc1nc(-c2ccc(N(C)C)cc2)cc([C@H]2CN3CC[C@H]2C[C@@H]3CNC(=O)c2ccco2)n1 | -24% | -4 | ? | ? | -5% | ?
O=C(Nc1cccc(C(F)(F)F)c1)OC[C@H]1C[C@@H]2CCN1C[C@@H]2c1cc(C2CCCC2)nc(-c2ccncc2)n1 | -21% | 10 | i | ? | -6% | 4µM*
CCN(CC)C[C@H]1CN2CC[C@H]1C[C@@H]2CNC(=O)Nc1cccc(SC)c1 | 10%[87.6 µM] | -5 | i | 40µM* | -22%[87.6 µM] | 50µM*
O=C1NCCCCCCN[C@H]2CCCC[C@@H]12 | -10% | -12 | i | -12% | -2% | -1%
COc1cc2c(cc1Oc1ccccc1)NC(=O)C21CCN(Cc2ccccc2)CC1 | ? | -16 | i | 28µM* | -20%[87.6 µM] | 28µM*
COc1cc2c(cc1Oc1ccccc1)NC(=O)C21CCN(c2ncccn2)CC1 | -47%[87.6 µM] | -14 | i | 79µM* | -16%[87.6 µM] | ?
O=C(Cc1ccc(F)cc1)N1CCN(CCn2nc3n(c2=O)CCCC3)CC1 | . | -8 | . | -12% | . | -3%
Cc1ccccc1C(=O)N1CCC2(CC1)c1nccn1-c1ccccc1CN2CC(C)C | ? | 13 | i | ? | ? | 45µM*
COc1ccc(-c2cc([C@H]3CN4CC[C@H]3C[C@@H]4CNC(=O)c3cccs3)n(C)n2)cc1OC | -15% | -5 | i | ? | -2% | ?
SMILES | SNCA expr inh | IP6K1 inh | Luciferase inh | 3T3 cytotox | SNCA viab count | HEK293 tox
CCOC(=O)[C@H]1CN(C(=O)NC2CCCC2)[C@]2(C)C(=O)N(CCOC(C)=O)c3ccccc3[C@H]12 | -22%[25.6 µM] | 3 | . | ? | -18%[23.9 µM] | -24%[57.5 µM]
Cc1nc(-c2ccc(N(C)C)cc2)cc([C@H]2CN3CC[C@H]2C[C@@H]3COC(=O)Nc2ccccc2)n1 | ? | -8 | i | 4µM* | ? | ?
COc1cc2c(cc1OCc1ccccc1)NC(=O)C21CCN(c2ccnc(C)n2)CC1 | 63%[87.6 µM] | -22 | ? | ? | ? | 28µM*
CCCCCC(=O)N1C[C@H](C(=O)OCC)[C@H]2c3ccccc3N(CC3CC3)C(=O)[C@]21C | ? | -15 | . | ? | -25%[23.9 µM] | 32µM*
C#C[C@H]1CN2CC[C@H]1C[C@@H]2CNCc1cccc(Cl)c1 | -27%[87.6 µM] | 9 | i | ? | -10%[87.6 µM] | 126µM*
COc1cc2c(cc1OCc1ccccc1)NC(=O)C21CCN(c2ccccn2)CC1 | 41%[87.6 µM] | -6 | i | -21%[138 µM] | -7%[87.6 µM] | ?
CCCS(=O)(=O)NC[C@H]1C[C@@H]2CCN1C[C@@H]2c1cc(C(CC)CC)nc(-c2ccncc2)n1 | 8% | 11 | i | ? | 0% | ?
CC(=O)c1ccc(NC(=O)NC[C@H]2C[C@@H]3CCN2C[C@@H]3CN2CCC(Cc3ccccc3)CC2)cc1 | 30% | 1 | i | ? | -1% | ?
CCN1CCCN(C(=O)COc2ccccc2)CC12CCOCC2 | 26% | -10 | . | -13% | 18% | -23%
COC1C(=O)N(c2cccc(F)c2)C12CCNCC2 (centres undefined) | -8% | 21 | i | -6% | -6% | -22%
COc1ccc(CCC(=O)N2[C@H]3CC[C@@H]2c2cnc(-c4ccc(F)cc4)nc2C3)cc1 | -6% | 37 | ? | ? | -10% | ?
C=C[C@H]1CN2CC[C@H]1C[C@@H]2CNC(=O)Nc1ccc(Br)cc1 | ? | -15 | i | ? | 15%[87.6 µM] | 56µM*

Assay outcomes: PubChem, National Center for Advancing Translational Sciences (NCATS)
